# In ChEMBL document CHEMBL4513216, “Probing the Open Global Health Chemical Diversity Library for Multistage-Active Starting Points for Next-Generation Antimalarials” (ACS Infect Dis, 2020):
# About 2,700 (4%) of roughly 68,000 compounds showed an effect of 50% or more. Many of the other results were omitted from the sample, so strong results are more common in it than they were.
# System: Plasmodium berghei
# Experiment: Screen against P. berghei liver stage (PbLuc), transformed with Luciferase, at 2uM
# Format: functional, HepG2
# Conditions: tested at 2 uM
row,Compound,INHIBITION [%]
1,COc1ccc2c(c1)CCCC2CC(=O)NCC(=O)O (configuration not stated),-35.22
2,CSCC(CCO)NC(=O)c1cccc(C)c1Cl (configuration not stated),-5.44
3,CS(=O)(=O)NCCCN1CCCC1c1ccccc1 (configuration not stated),42.11
4,CN(C)Cc1nnc(C2CCN(c3ncccc3Cl)CC2)n1C1CC1,84.18
5,c1ccc(CN2CCCC(CNc3ncnc4c3CCNCC4)C2)cc1 (configuration not stated),29.87
6,Cc1cc(C2CCCN(S(=O)(=O)N(C)C)C2)ccn1 (configuration not stated),-5.34
7,CCS(=O)(=O)c1ccc(N2CCC(NC(=O)NC(C)CO)CC2)cc1 (configuration not stated),7.85
8,COc1ccc(CNC(C)c2cccc(Br)c2)c(OC)c1OC (configuration not stated),0.8
9,Cc1ncsc1CN1C[C@@H]2CN(Cc3cccnc3)CCO[C@@H]2C1,54.13
10,CC(C)CN1CC[C@@H]2[C@H](CC1)N(S(C)(=O)=O)CCS2(=O)=O,30.95
11,COCCCNC(=O)CN(C)C(=O)c1cc(C)ccc1N(C)C(C)C,-61.5
12,Cc1cc(C(F)(F)F)nc(N2CCN(Cc3nccn3C)CC2)n1,10.91
13,Cc1cc(CN2CCC(C3Nc4ccccc4S(=O)(=O)N3)CC2)oc1C (configuration not stated),22.81
14,O=C([C@H]1C[C@H]2OCC[C@H]2N(Cc2ccccc2F)C1)N1CCCCO1,29.33
15,Cn1cc(CN2CCC[C@]3(C[C@H](Oc4ncccc4F)CO3)C2)cn1,20.01
16,CN(CCCOc1ccccc1Cl)C(=O)CN1CCCCCC1=O,50.42
17,COCCNS(=O)(=O)c1ccc(Cl)c(C(=O)N(C)Cc2ccsc2)c1,13.76
18,CCn1cnnc1CNC(=O)N1CCCCCC1,-8.32
19,CCN(CCO)C(=O)C1CCC(=O)N(CCc2cccc(F)c2)C1 (configuration not stated),30.62
20,COc1ccc2[nH]cc(CCNC(=O)C3CCCN(C(C)=O)C3)c2c1 (configuration not stated),13.65
21,CCC(CC)C(=O)NCc1cn2cc(Br)ccc2n1,-10.87
22,Cc1ccc([C@@H]2CN(C(=O)c3ccsc3)C[C@H]2NC(=O)C2CC2)cc1,50.57

row,Compound,INHIBITION [%]
1,Cc1noc(-c2ccc(N3CCCC(C(=O)c4nccn4C)C3)nc2)n1 (configuration not stated),58.53
2,COCCN(Cc1ccncc1)C(=O)C1COc2ccccc2C1 (configuration not stated),33.9
3,c1cnc(N2CCC3(CC2)CC(NCC2CC2)c2ccccc23)nc1 (configuration not stated),33.11
4,Cc1nc(C)n(CCC(=O)N2CCc3ncc(Cl)cc3C2)n1,40.31
5,Cc1ccc(NC(=O)Nc2cnc(N3CCN(C)CC3)nc2)cc1,-4.34
6,CSc1nccc(N2CCN(C)C3(CCC(=O)N(CC4CC4)CC3)C2)n1 (configuration not stated),55.4
7,Nc1cc(N2CCCC(COc3ccc(F)cc3)C2)ncn1 (configuration not stated),42.11
8,CC(=O)Nc1cccc(C(=O)Nc2cnc3n2CCCC3)c1,19.61
9,Cn1c(=O)ccn(CC(=O)Nc2cnccc2O)c1=O,16.37
10,OC(CN1CCN(Cc2cccnc2)CC1)c1cccs1 (configuration not stated),-11.22
11,CCOCCCC(=O)NS(=O)(=O)c1ccc(C)s1,23.64
12,O=c1[nH]c2nc(N3CCCC3)ncc2c(=O)n1-c1cccc(F)c1,22.51
13,FC(F)(F)c1cccc(OC2CCN(Cc3c[nH]cn3)CC2)c1,-6.65
14,OCC1(Cc2cccc(Cl)c2)CCCN(c2ncccn2)C1 (configuration not stated),-16.17
15,O=C(NCc1cc[nH]n1)N1CCN(c2ncccn2)CC1,-23.42
16,CN(C)C(=O)[C@@H]1CC[C@@H]2[C@@H](CCN2Cc2nccs2)O1,6.66
17,COc1cc(C2SCC(=O)Nc3n[nH]cc32)cc(OC)c1O (configuration not stated),-33.37
18,CS(=O)(=O)c1ccc(CC(=O)N2CCN3CCNC(=O)C3C2)cc1 (configuration not stated),83.83
19,CN(C)C(=O)C1CCC2(CCN(Cc3ccc4ccccc4n3)CC2)O1 (configuration not stated),23.26
20,Cn1cnc2c1CCN(CC(=O)N(Cc1ccccc1F)C1CC1)C2,18.99
21,CN(C)C(=O)c1ccc(NCCNc2ccc3ccccc3n2)nc1,-37.09
22,O=C(COCc1ccco1)Nc1cc(C(F)(F)F)c[nH]c1=O,66.2

row,Compound,INHIBITION [%]
1,CCCc1nc(C(=O)N[C@H]2COC[C@@H]2N2CCN(C)CC2)cs1,-0.83
2,COC1CCN(C(=O)COC(C)=O)CC(=O)N(C)c2ccccc21 (configuration not stated),-46.46
3,CN(Cc1ccc([S+](C)[O-])cc1)c1ccc(Br)cn1 (configuration not stated),67.28
4,Cc1ccc(CN2CCOC3(CCN(C(=O)C4CC=CC4)CC3)C2)cc1,-41.1
5,Cn1nnc2cc(C(=O)NS(=O)(=O)c3ccc(F)cc3)ccc21,28.72
6,COc1cc(C(=O)N(Cc2cnn(C)c2)C(C)C)ccc1OCC(N)=O,-61.5
7,CS(=O)(=O)N[C@@H]1CN(C(=O)c2cccnc2)[C@@H]2CCCO[C@@H]21,-13.61
8,Cc1cnc(Nc2cccc(C3CCCN3Cc3cn(C)nc3C)n2)s1 (configuration not stated),-15.38
9,CCOCC(=O)N1C[C@@H](NC(C)=O)[C@H](c2ccc(OC)cc2)C1,20.15
10,CN(C)C(=O)N1CC(C(=O)NCC2CC2)C2(CCOCC2)C1 (configuration not stated),55.92
11,Nc1ccc(C(=O)N2C[C@H]3CC[C@@H](C2)N(Cc2ccccc2)C3)cn1,57.85
12,O=c1c(Cc2ccccc2)c(O)ccn1CCc1ccccc1,44.59
13,CCOCc1ccccc1NC(=O)NCC(c1cnn(C)c1)N(C)C (configuration not stated),18.54
14,Cc1noc(C)c1CN1C(=O)[C@@H]2CC[C@H]1CN(C(=O)c1cscn1)C2,-13.89
15,CN(CC(=O)Nc1ccccc1)C(=O)CN(C)c1ccc(Cl)cn1,-35.22
16,CC(=O)NC(C(=O)N(C)Cc1nnc2n1CCC2)C(C)C (configuration not stated),-63.33
17,CCCNC(=O)c1cc2c(nc1O)CCC(C)C2 (configuration not stated),44.39
18,NC(=O)c1ccc(CN2CCCC(N3CCCC3)C2)cc1 (configuration not stated),58.65
19,N#CCCN(C(=O)CCc1cccnc1)c1ccc2c(c1)OCCO2,33.26
20,CC(NCC1CCN(CCO)CC1)c1cccc(Cl)c1 (configuration not stated),34.46
21,CCCNC(=O)[C@@H]1CCCN1[C@@H](C(=O)NC)C1CC1,40.28
22,Cc1cc(C2CCC2)nc(N2CCC3(CCCNC3=O)C2)n1 (configuration not stated),4.74

row,Compound,INHIBITION [%]
1,CCOc1ccccc1C(CC(=O)Nc1ncc(C)s1)NC(C)=O (configuration not stated),-32.89
2,O=C(NCC1(O)CCSC1)c1ccoc1 (configuration not stated),22.4
3,CN(C)c1ccc(C(=O)N2CCCN(Cc3cscn3)CC2)nn1,-11.33
4,CC(C)c1nnc(N2C[C@H]3CC[C@@H](C2)N(Cc2ccccc2)C3)s1,-23.49
5,O=S(=O)(c1ccc(-c2nc3c([nH]2)CCNC3)cc1)N1CCCC1,52.3
6,COc1ccc(Cc2nnc3n2N=C(C(C)(C)C)CS3)cc1,-13.89
7,COc1cc2[nH]c(=O)c(CN3CCCC3C)cc2c(OC)c1OC (configuration not stated),-5.51
8,OC1(CN2CCC(Oc3cccnc3)CC2)CNCCOC1 (configuration not stated),3.58
9,CCN(C(=O)CSc1ccc(C(F)(F)F)cn1)C1CC1,-69.56
10,CCN(C)C[C@@H]1CN(Cc2cnc3c(S(C)(=O)=O)cnn3c2)C[C@@H]1CO,10.91
11,Cc1ccc(CN(C(=O)NCC(c2cccs2)N(C)C)C2CC2)o1 (configuration not stated),-38.2
12,FC(F)Oc1ccc(NCc2nc(C3CC3)no2)c(OC(F)F)c1,-35.14
13,Cc1cc(C(=O)N2C[C@H](C(C)C)[C@@H](N(C)C)C2)cs1,68.66
14,Cc1nnc([C@H]2C[C@H]3OCC[C@H]3N(S(=O)(=O)N(C)C)C2)o1,11.18
15,CN1CCN(C(=O)N2CCCC(c3nccn3CC3CCC3)C2)CC1 (configuration not stated),-18.71
16,c1ccc(CN2Cc3[nH]nc(COCC4CC4)c3C2)nc1,28.5
17,CC(C)S(=O)(=O)NCC1CCCN(C(=O)c2ccc(Cl)cc2)C1 (configuration not stated),16.82
18,CCOC(=O)N1CCc2ccccc2C12CCNCC2,4.38
19,N#Cc1ccc(C(=O)N2CCc3c(COCC4CC4)cncc3C2)cc1,-20.87
20,Cc1noc(C)c1CN1C[C@@H]2COC[C@H](C(=O)N3CCCCO3)[C@@H]2C1,-60.98
21,O=C(NC1CC1)c1cc(NC(=O)N2CCSCC2)ccc1Cl,31.51
22,CCc1cc(N(C)CCC(O)c2ccccc2)n2nccc2n1 (configuration not stated),53.12

row,Compound,INHIBITION [%]
1,Cc1nc(-c2ccncc2)ncc1C(C)NC(=O)CN1CCCC1=O (configuration not stated),28.62
2,C[C@H]1C[C@@H]2CCN(C(=O)c3ccncc3)C[C@H]2O1,-15.25
3,Cc1noc(CN(CCO)Cc2cc(Br)ccc2F)n1,-18.92
4,Cc1nc2cc(O)nn2c(C)c1CCC(=O)N(C)Cc1cscn1,-1.73
5,O=C(CCn1cc(Cl)cn1)N1CCN(CC2CC2)[C@@H]2CS(=O)(=O)C[C@@H]21,59.48
6,CCN(C)Cc1cccc(CNC(=O)CSCc2ccncc2)c1,-56.58
7,COCCN(Cc1nc2c(cnn2C)c(=O)[nH]1)C(C)c1ccccc1 (configuration not stated),68.24
8,CCCNC(=O)C1CCN(Cc2csc(CC)n2)CC1,36.64
9,O=C(Nc1cccnc1)C1CCN(c2cc(-n3ccnc3)ncn2)CC1,3.38
10,Cc1ncc(CNC2CCCN(Cc3noc(C4CC4)n3)C2)s1 (configuration not stated),18.46
11,CCc1noc(C2CCCCN2C(=O)c2ccc3c(c2)OCO3)n1 (configuration not stated),25.67
12,CCCn1nc2c(cc1=O)CN(Cc1cc(C)no1)CC2,62
13,Cc1ncsc1CN1CCn2c(COc3cccnc3)cnc2C1C (configuration not stated),-48.36
14,CC(C)CN1CC[C@H](c2nnc(COc3ccc(F)cc3)o2)C1,10.65
15,CN(Cc1ccncc1)C1CC2(CCN(c3ncc(F)cn3)CC2)C1,-20.67
16,c1ccc(OC2C[C@@H]3CN(Cc4cnccn4)C[C@@H]3C2)cc1 (some centres not stated),50.32
17,COc1cccc(CN2CCCC2c2c(C)nn(C)c2C)c1 (configuration not stated),61.53
18,CC(C)n1cnnc1CN(C)Cc1ccoc1,33.78
19,Cc1nc(CN(C)C(=O)c2cccc(CC3CCNCC3)c2)no1,24.36
